Source: PubChem
Pf growth 96h – inhibits malaria parasite growth, 96 h; 320,000 compounds, 6.9% hits; AID 504834; Potency, µM (top dose mostly 28.7 µM), inactives show top-dose activity change, negative = inhibition, usual class: inhibitors; P. falciparum luciferase reporter growth, 96 h; further: on the % scale 0 is the no-effect control and ±100 the full control effect
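Compounds incubated with erythrocytes infected by luciferase-expressing P. falciparum (2% hematocrit, 0.05% parasitemia final) for 96 hours, 37 C in 5% CO2. Growth inhibition scored as decreased luciferase luminescence.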
HCV inh – inhibitors of hepatitis C virus infection; Huh7.5.1 HCVcc-Cre infection, luciferase reporter, 44 h; Potency, µM (doses to about 41.8 µM), without a hit: top-dose activity change, negative = inhibition, actives largely listed as inhibitors; 340,000 compounds, 3.4% hits; further: on the % scale 0 is the no-effect control and ±100 the full control effect
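Luciferase read-out (15 sec integration) after a 15 min room-temperature substrate step quantifies HCVcc-Cre infection. Cells, 1,000 per well, had compound added 4 h post-plating, then virus at ~0.5 moi, and were cultured 44 h.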
NS1 function inh – influenza NS1 inhibition; AID 2326; 270,000 compounds, 0.4% hits; Potency, µM (titrated, usually from 46.1 µM), without a hit: at the top dose activity, positive = more growth; calls by dose curve; further: actives are rising curves; nearly all actives have a fitted effect of over 50% in size
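OD600 was taken as the measure of yeast growth restored by compound in an NS1-expressing S. cerevisiae strain. Cells had been washed out of glucose medium and diluted 1:100 into galactose -URA medium, pH 6.0.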
Pf growth 48h – inhibits P. falciparum growth in the first generation, 48 h; P. falciparum luciferase growth in erythrocytes, 48 h; Potency, µM (doses to about 28.7 µM), for inactives: at the top dose activity change, negative = inhibition, most hits filed as inhibitors; 310,000 compounds, 5.9% hits; AID 504832; further: on the % scale 0 is the no-effect control and ±100 the full control effect
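Luminescence readout; reporter = integrated firefly luciferase in P. falciparum. RBC culture at 2% hematocrit, 0.1% parasitemia final, 37 C/5% CO2; decreased signal taken as growth inhibition.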
Vaccinia Venus – vaccinia inhibition (Venus reporter) | Vaccinia virus Venus reporter expression, fluorescence | Potency, µM (highest dose often 36.5 µM), for inactives: at the highest dose activity change, negative = inhibition, actives largely listed as inhibitors | 330,000 compounds, 0.46% hits | AID 720580; calls by dose curve; tested in A549 cells; further: on the % scale 0 is the no-effect control and ±100 the full control effect; nearly all actives have a fitted effect of over 30% in size
VACV mCherry inh – inhibitors of vaccinia virus infection (mCherry reporter signal) | Vaccinia virus mCherry reporter infection, fluorescence | Potency, µM (titrated, usually from 36.5 µM), inactives show at the top dose activity change, negative = inhibition, usual class: inhibitors | 310,000 compounds, 0.63% hits | AID 720579; calls by dose curve; tested in A549 cells; further: on the % scale 0 is the no-effect control and ±100 the full control effect; nearly all actives have a fitted effect of over 35% in size
Starred values were filed as active, the others as inactive; i = inactive; ? = inconclusive; · = not tested or not shown; [ ] = remark or other dose. Only some compounds are listed: those with a hit (about 11% of all), similar ones and a draw of the others. Unless noted, the call rests on the fitted dose curve; in most records, active means well fitted inhibition curve with a large enough effect; inconclusive means small, poorly fitted or top-dose-only effect, or another doubt; inactive means no such curve, though single readings can be large or run the other way. Potency means the concentration at half of the fitted maximal effect.

SMILES	Pf growth 96h	HCV inh	NS1 function inh	Pf growth 48h	Vaccinia Venus	VACV mCherry inh
Cc1ccccc1OCC(=O)Nc1nnc(-c2ccncc2)s1	15µM*	11%	-53%	4%	-18%	-9%
COc1cccc(CNC(=O)COC(=O)c2c(C)nn(-c3ccccc3)c2Cl)c1	?	0%	·	?	-9%	i
O=c1cc(CO)oc(C(Nc2ccccn2)c2ccccc2Cl)c1O (stereo not given)	?	2%	·	?	-22%	-12%
Cc1cc(C)n2nc(C(=O)N/N=C/c3c4ccccc4cc4ccccc34)nc2n1	12µM*	-23%	23%	-9%	-8%	-26%
C=CC(=O)Nc1cccc(Oc2ccnc3[nH]ccc23)c1	·	34%[8.37 µM]	·	·	5.6µM*	?
N/C(=N\OS(=O)(=O)c1ccc(Cl)cc1)c1ccncc1	-34%	2%	2%	·	1%	-14%
O=C(NNc1ccccc1Br)C(=O)n1ccc2ccccc21	?	-3%	-4%	6%	-11%	i
CS(=O)(=O)N1CCN(c2ccccc2NC(=O)c2ccc([N+](=O)[O-])o2)CC1	11%	11µM*	6%	?	-6%	-7%
O=C(Nc1ccc(N2CCOCC2)cc1)C1CCN(S(=O)(=O)c2ccc3c(c2)OCCO3)CC1	?	18%	·	8.3µM*	-19%	i
CCCS(=O)(=O)NC(=O)C1(C)CCN(C(=O)c2c(C)noc2C)C1 (stereo not given)	·	·	·	·	3%	45%
O=[N+]([O-])c1cccnc1S(=O)(=O)c1ccccc1	10µM*	?	-83%	?	-6%	-20%
CN1CCOc2cc(S(=O)(=O)Nc3ccc(F)cc3)ccc21	-5%	?	-8%	43%	?	·
CCCc1nc2ccccc2c(C(=O)OCC(=O)N2CCc3ccccc32)c1CC	8.3µM*	8.9µM*	-27%	?	-11%	i
Cc1ccc(-n2ncc(C(=O)NCCN3CCCC3)c2C2CCN(C(=O)OC(C)(C)C)CC2)cc1	·	·	·	·	-21%	i
O=C1C(NS(=O)(=O)c2cccs2)=C(N2CCOCC2)C(=O)c2ccccc21	?	-1%	-1%	-29%	-2%	?
CS(=O)(=O)c1ccc(S(=O)(=O)N2CCC(CO)(CCCc3ccccc3)CC2)cc1	?	-22%	0%	-26%	·	·
CCC(=O)Nc1cc(-c2nn3c(C)nnc3s2)ccc1C	7%	13%	-18%	18%	·	·
CCOc1ccc(Nc2nc(N)nc(CCl)n2)cc1	?	0.56µM*	5%	?	?	?
COC(=O)C1=CN(CC2CCCO2)C=C(C(=O)OC)C1c1cc(OC)c(OC)c(OC)c1 (stereo not given)	4.1µM*	-2%	-3%	?	·	·
COc1ccccc1CCNC(=O)c1cc(C2CC2)nc2c1cnn2C(C)C	10µM*	8.9µM*	·	?	-16%	-9%
CCn1c(CCNC(=O)c2ccc(Cl)c(Cl)c2)nnc1SCCOc1ccc(OC)cc1	10µM*	-19%	14%	?	·	·
O=C(Nc1ccc(Br)cc1)c1ccc(F)c(S(=O)(=O)N2CCN(c3ccccn3)CC2)c1	-3%	7.1µM*	·	?	-30%	-11%
CCOc1ccc(CCNC(=O)COC(=O)COc2ccc(Cl)cc2)cc1OCC	10%	4%	·	?	-8%	i
COC(=O)CCCC1=CC2=CC(=O)C(C)(OC(=O)c3cccs3)C(=O)C2=CN1CCCCO (stereo not given)	13µM*	19%	-5%	?	-2%	-12%
O=C(NCC1CCCCC1)c1ccc([N+](=O)[O-])cc1	7%	21%	-2%	141%	·	·
SMILES	Pf growth 96h	HCV inh	NS1 function inh	Pf growth 48h	Vaccinia Venus	VACV mCherry inh
COc1cc([N+](=O)[O-])cc(/C=N/NC(=O)C(O)(c2ccccc2)c2ccccc2)c1O	?	4%	-17%	24%	-12%	-16%
CC(C)(C)c1nc(SCC(=O)NCc2cccs2)c2ccccc2n1	23%	4%	1%	7%	-6%	i
CCCCc1c(C)nc2c(-c3ccc(Cl)cc3)c(C)[nH]n2c1=O	·	·	·	·	?	11µM*
COc1ccccc1CNC(=O)CN1C(=O)NC(c2ccccc2)(c2ccc(C)c(C)c2)C1=O (stereo not given)	9.3µM*	-22%	·	9.3µM*	?	?
O=C(c1cc(-c2ccc(Cl)cc2)on1)N1CCCCCC1	270%	-5%	3%	174%	-4%	-6%
COc1ccc(C2c3ccc(O)cc3Oc3ncn(Cc4ccco4)c(=N)c32)cc1 (stereo not given)	?	?	10%	?	·	·
CC(=O)N1CCCc2cc(S(=O)(=O)NCc3cccc(C)c3)ccc21	·	·	·	·	-8%	-4%
C=C1CCC[C@]2(C)C[C@H]3OC(=O)C(CNC(CC)CO)[C@H]3CC12 (stereo not given in full)	?	-6%	4%	-29%	7.1µM*	7.1µM*
O=C(Nc1cccc([N+](=O)[O-])c1)Nc1ccc2c(c1)CCC2	61%	?	0%	-11%	-27%	-28%
NS(=O)(=O)c1ccc(CCNC(=O)c2ccc(Cl)s2)cc1	42%	-5%	3%	5%	·	·
COc1ccccc1NC(=S)N(Cc1ccco1)Cc1cc2ccc(C)c(C)c2[nH]c1=O	150%	?	?	12µM*	?	?
Cc1ccc(-c2csc(N/N=C/c3ccco3)n2)c(C)c1	37%	?	10%	13µM*	1%	-6%
O=C(OCC(=O)c1c[nH]c2ccccc12)c1ccc([N+](=O)[O-])s1	?	?	-56%	?	-18%	?
Cc1ccc(CNC(=O)c2cc3c(=O)n(C)c4ccccc4c3n2C)o1	9.3µM*	-23%	-5%	·	·	·
Cn1ccc2c(N3CCCCC3)cc3c(c21)C1CCC3O1 (stereo not given)	·	·	·	·	-3%	i
O=C(Nc1cccc(OCC(=O)N2CCOCC2)c1)c1cccc(Cl)c1	9%	-7%	-8%	61%	·	·
O=C(Cn1c(=O)n2ncnc2c2c3c(sc21)CCCC3)c1ccccc1	·	?	9%	12µM*	·	·
C=CCNC(=S)Nc1nc2c(cc1C(=O)OCC)COC(C)(C)C2	-9%	-16%	2%	8%	6%	-7%
Cc1cc2nc(C)c(Cc3ccccc3)c(=O)n2[nH]1	4%	4%	-19%	?	-19%	-29%
